These results are taken from article PMC4336329 (PLoS ONE, 2015).

About 14,000 (4.5%) of roughly 310,000 compounds showed an effect of 50% or more. Effects have a minus sign here. The sample holds strong results, similar compounds and a random draw of the others, so the mix is not that of the screen.
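Further: peak tail current of the secondary pulse compared with the same well before compound.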

Sequence of human ether-à-go-go-related gene (hERG) potassium channel (Q12809 whole entry, looked up): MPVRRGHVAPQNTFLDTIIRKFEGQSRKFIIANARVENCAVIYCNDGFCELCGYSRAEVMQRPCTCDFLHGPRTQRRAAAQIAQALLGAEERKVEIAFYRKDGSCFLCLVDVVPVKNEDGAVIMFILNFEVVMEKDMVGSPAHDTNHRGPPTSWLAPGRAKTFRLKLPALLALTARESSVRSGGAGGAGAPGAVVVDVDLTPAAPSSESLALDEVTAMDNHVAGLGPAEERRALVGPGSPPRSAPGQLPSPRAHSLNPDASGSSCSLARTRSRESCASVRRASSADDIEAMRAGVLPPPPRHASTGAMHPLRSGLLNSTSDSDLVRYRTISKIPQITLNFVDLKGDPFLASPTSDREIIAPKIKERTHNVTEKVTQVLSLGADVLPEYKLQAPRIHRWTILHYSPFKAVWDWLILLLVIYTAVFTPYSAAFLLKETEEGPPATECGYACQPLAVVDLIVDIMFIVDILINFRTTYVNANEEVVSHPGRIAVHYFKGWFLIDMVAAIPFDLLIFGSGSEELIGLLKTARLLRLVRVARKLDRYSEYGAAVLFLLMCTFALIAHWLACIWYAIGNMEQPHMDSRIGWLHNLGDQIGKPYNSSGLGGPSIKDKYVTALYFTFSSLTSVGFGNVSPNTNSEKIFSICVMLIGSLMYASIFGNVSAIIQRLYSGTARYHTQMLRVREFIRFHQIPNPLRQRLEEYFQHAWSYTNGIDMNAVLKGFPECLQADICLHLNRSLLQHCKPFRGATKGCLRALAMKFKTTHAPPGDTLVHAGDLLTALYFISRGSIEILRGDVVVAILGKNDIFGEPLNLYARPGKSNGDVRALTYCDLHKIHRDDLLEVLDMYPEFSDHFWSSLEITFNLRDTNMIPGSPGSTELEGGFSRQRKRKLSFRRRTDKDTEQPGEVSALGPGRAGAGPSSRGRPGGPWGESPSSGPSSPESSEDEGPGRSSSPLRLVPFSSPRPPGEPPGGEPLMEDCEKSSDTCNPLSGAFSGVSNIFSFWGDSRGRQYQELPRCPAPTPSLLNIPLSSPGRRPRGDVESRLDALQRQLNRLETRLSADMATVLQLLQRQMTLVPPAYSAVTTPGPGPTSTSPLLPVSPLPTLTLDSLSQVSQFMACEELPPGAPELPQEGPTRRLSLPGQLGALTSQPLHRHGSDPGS

The experiment has as its target human ether-à-go-go-related gene (hERG) potassium channel (human, UniProt Q12809). As to the kind of experiment: primary screen, population patch clamp on CHO cells stably expressing hERG; higher = less effect of the substance.
Consider `CCc1cc(C(=O)NNC(=S)Nc2cccc(C)c2)cs1`, for which the “hERG current change (%, negative = inhibition) at 10uM” value is on record as 3.09%.
As for `CC(=O)Cn1c(CN2CCN(C(=O)c3ccco3)CC2)nc2c1c(=O)n(C)c(=O)n2C`, the “hERG current change (%, negative = inhibition) at 10uM” value was determined as 16%.
The same measure for `COc1ccc(CN2CCN(C)CC2)cc1OCc1ccccc1`: -19%.
Consider `CCCCn1c(-c2csc3ccccc23)n[nH]c1=S`, for which the “hERG current change (%, negative = inhibition) at 10uM” value is on record as 12.8%.
The same measure for `Cc1nc2cc(-c3ccccc3)nn2c(C)c1CCC(=O)N1CCC2(CC1)OCCO2`: -47.2%; for `Cc1cc(=S)c2cccc(C)c2[nH]1`: 9.4%.
With `O=C(Oc1ccccc1)N(c1ccccc1)c1ccccc1`, the “hERG current change (%, negative = inhibition) at 10uM” value turned out to be 2.8%.
On to `COc1ccc(OC)c(CNc2ccc3c(c2)CCC3)c1`, for which the “hERG current change (%, negative = inhibition) at 10uM” value is on record as 20.4%.
`Cc1ccc2nc(C)n(-c3ccc(F)cc3)c(=O)c2c1`: the “hERG current change (%, negative = inhibition) at 10uM” value is given as 21.3%.
The same measure for `CSc1nc2ccccc2cc1/C=C(\C#N)c1cccc(Cl)c1`: 8.2%.
Turning to `CN1CCc2c(sc3c2C(=O)NC(c2ccc4c(c2)OCO4)N3)C1` (stereo not shown), the “hERG current change (%, negative = inhibition) at 10uM” value is -16.5%.
The same measure for `COc1ccccc1N(C)S(=O)(=O)c1ccc(C(=O)NCc2ccc3c(c2)OCO3)cc1`: 4.2%; for `CN(C)S(=O)(=O)c1cccc(-c2nn(-c3ccccc3)cc2/C=C2\SC(=S)NC2=O)c1`: 20.1%.
The same measure for `CCCCN(C)C(=O)c1cn(CC)c2nc(C)ccc2c1=O`: -3.49%.
Regarding `O=C(CN1c2cccc3cccc(c23)S1(=O)=O)Nc1ccccc1`, the “hERG current change (%, negative = inhibition) at 10uM” value was 24.3%.
Consider `C/C=C/c1ccc(OCC(=O)Nc2ccncc2)c(OC)c1`, for which the “hERG current change (%, negative = inhibition) at 10uM” value is listed as -14.9%.
`Cc1ccccc1OCCC(=O)OCC(=O)Nc1cc(S(=O)(=O)N2CCOCC2)ccc1Cl`: the “hERG current change (%, negative = inhibition) at 10uM” value is listed as -27.8%.
The same measure for `COc1ccc(NC(=O)CN2CCN(c3ccccc3C)CC2)cc1`: -41.2%.
The same measure for `O=C(c1ccc(Br)o1)N1CCN(c2ccc3nnc(-c4ccc(F)cc4)n3n2)CC1`: -46.4%; for `Cc1ccc(OCC(=O)N2CCC(N3CC(C)CC(C)C3)CC2)cc1` (stereo not shown): -45.5%.
As to `O=C(CSc1ccc(-c2ccco2)nn1)c1ccccc1`, the “hERG current change (%, negative = inhibition) at 10uM” value is on record as -9.74%.
The same measure for `COc1cc(/C=C/c2ccc3cccc(OC)c3n2)c(O)c([N+](=O)[O-])c1`: 9.97%; for `Cc1cc([N+](=O)[O-])nn1CC(=O)N(C)C1CCCCC1`: -18.6%; for `Nc1ccccc1Nc1ccccc1`: -13.6%.
For the compound `CCOC(=O)c1cc(CC)sc1/N=C/C1C(=O)CCCC1=O`, the “hERG current change (%, negative = inhibition) at 10uM” value is given as 10.9%.
The same measure for `CC(C)CNC(=O)CN(c1ccccc1)S(=O)(=O)c1ccccc1[N+](=O)[O-]`: 2.38%.
For `Cc1ccc(S(=O)(=O)CCC(=O)Nc2ccc(Br)cc2)cc1`, the “hERG current change (%, negative = inhibition) at 10uM” value is listed as -7.37%.
The same measure for `Cc1ccc(NC(=S)N2CCC(N(C)CC3CCCO3)CC2)cc1` (stereo not shown): -4.57%; for `Cc1ccc(-c2csc(N(Cc3ccco3)C(=O)c3cccs3)n2)cc1`: 11.6%.
The same measure for `O=S(=O)(c1ccc(Cl)cc1)N1CCN(C2CCN(Cc3ccccc3)CC2)CC1`: -71.4%.
Take `O=C1CCN(CCc2ccccc2)CCN1[C@H](CO)Cc1ccccc1`: the “hERG current change (%, negative = inhibition) at 10uM” value turned out to be -44.4%.
The same measure for `Cc1onc(-c2ccccc2)c1C(=O)OCCOc1ccc([N+](=O)[O-])cc1[N+](=O)[O-]`: -17.9%.
The same measure for `CCOc1ccccc1N1CCN(C(=O)c2ccncc2)CC1`: -8.78%; for `O=C(CSc1nc(O)cc(=O)[nH]1)N1c2ccccc2Sc2ccccc21`: 8.9%; for `COc1ccc(CNC(=O)C2(CC3CC(c4ccccc4)=NO3)CCN(C(=O)Cc3ccc(F)cc3)CC2)cc1` (stereo not shown): 18.1%.
On to `CCCCCCNc1cc2n(c(=O)n1)CCc1cc(OC)c(OC)cc1-2`, for which the “hERG current change (%, negative = inhibition) at 10uM” value was determined as -46.7%.
The same measure for `CCN(CC)S(=O)(=O)c1ccc2c(c1)nc(SCC(=O)N1CCOCC1)n2-c1ccccc1OC`: -31.1%.
For the compound `CCC(C)NC(=S)N1CCN(C(c2ccccc2)c2ccccc2)CC1` (stereo not shown), the “hERG current change (%, negative = inhibition) at 10uM” value is on record as -59.6%.
Take `CS/C(N)=N/S(=O)(=O)c1ccc(NC(C)=O)cc1`: the “hERG current change (%, negative = inhibition) at 10uM” value came to 17.6%.
The same measure for `N#Cc1nc(COc2ccc(Br)cc2)oc1NCCN1CCOCC1`: -56.6%; for `CCN(CC)CCNC(=O)C(Oc1ccccc1)Oc1ccccc1`: -65.4%.
The same measure for `Cc1cc(S(=O)(=O)NCC(C)C)ccc1OCC(=O)N1CCN(Cc2ccccc2)CC1`: -35.2%.
As to `CCCCCn1c(CCNC(=O)c2cccs2)nc2ccccc21`, the “hERG current change (%, negative = inhibition) at 10uM” value is recorded as -52.5%.
For `CCOc1ccc(S(=O)(=O)N2CCC(C(=O)NCCc3ccccc3)CC2)cc1`, the “hERG current change (%, negative = inhibition) at 10uM” value was 29.1%.
For the compound `Cc1ccc2[nH]c(=O)c(CN(CCCN(C)C)C(=O)Nc3ccc(Cl)cc3)cc2c1`, the “hERG current change (%, negative = inhibition) at 10uM” value is -66.1%.
The same measure for `CC1(C)NC(=O)N(CC(=O)N2CCN(c3cccc(C(F)(F)F)c3)CC2)C1=O`: 6.26%; for `CC(NS(C)(=O)=O)C(c1cccs1)N1CCN(c2ccc(F)cc2)CC1` (stereo not shown): -11.4%; for `CC(c1nnnn1C(C)(C)C)N(Cc1cccnc1)Cc1ccccc1Cl` (stereo not shown): -52.3%.
Take `O=C(O)CCc1cccnc1`: the “hERG current change (%, negative = inhibition) at 10uM” value is listed as 7.55%.
`COc1ccc(N2CC(C(=O)OCC(=O)c3ccccc3)CC2=O)cc1` (stereo not shown): the “hERG current change (%, negative = inhibition) at 10uM” value is -9.34%.
For the compound `N#Cc1nc(COc2ccc(F)cc2)oc1N1CCN(Cc2ccccc2)CC1`, the “hERG current change (%, negative = inhibition) at 10uM” value is listed as -75.3%.
The same measure for `Cc1ccc(F)c(NC(=O)c2c(-c3ccccc3)noc2C)c1`: 7.17%; for `O=C(COC(=O)CC1CC2CCC1C2)Nc1ccc(F)cc1` (stereo not shown): -22.4%; for `NS(=O)(=O)c1ccc2nc(NC(=O)CS(=O)(=O)c3ccccc3)sc2c1`: 26.8%.
The same measure for `O=C(Nc1ccc(Cl)cc1)N1CCC(CO)(Cc2ccccc2)CC1`: -46.6%.
In the case of `CCOC(=O)Cn1c(=N)n(CCOc2ccc3ccccc3c2)c2ccccc21.Cl`, the “hERG current change (%, negative = inhibition) at 10uM” value is reported as -75.3%.
The same measure for `COc1ccc(NC(=O)COc2coc(CN3c4ccccc4CC3C)cc2=O)cc1` (stereo not shown): 5.06%; for `CCN(CC)CCNC(=O)c1sc2ncn(CC(=O)Nc3ccc(C)c(Cl)c3)c(=O)c2c1C`: -51.8%.
The same measure for `O=C(O)CCNC(=O)OCC1c2ccccc2-c2ccccc21`: -6.49%; for `CCOC(=O)C1=C(COC(=O)c2cccs2)NC(=O)NC1C` (stereo not shown): 6.08%.
The same measure for `COc1cc(CCC(=O)N2CCN(c3ccccc3)CC2)cc(OC)c1OC`: -58.5%.
For `CC(C)Nc1nc(SC(C)C(=O)Nc2ccccc2)nc(N(C)C)n1` (stereo not shown), the “hERG current change (%, negative = inhibition) at 10uM” value is on record as -51.4%.
The same measure for `O=C(Nc1ccc2oc(-c3cccnc3)nc2c1)c1ccco1`: -33.2%; for `N=c1c(C(=O)NCC2CCCO2)cc2c(=O)n3ccccc3nc2n1C1CCCC1` (stereo not shown): -76.9%.
The same measure for `CCOc1ccc(S(=O)(=O)NCc2cccnc2)cc1`: 15.5%; for `COc1cc(-c2cc(C(=O)Nc3nc4ccccc4s3)c3ccccc3n2)cc(OC)c1OC`: 35.9%; for `CC1=C(C(=O)OCC(C)C)C2(O)C(=O)c3ccccc3C2(O)N1` (stereo not shown): 3.4%.
The same measure for `CC(C)(C)CN1CCN(CCCc2ccccc2)C(CCO)C1` (stereo not shown): -53.7%; for `Cn1nc(-c2ccc(Cl)cc2)c2cc(C(=O)N3CCN(C(=O)c4ccco4)CC3)sc21`: -20.7%; for `CCOCCn1c(COc2ccc(C)cc2)nc2ccccc21`: -52.6%.
Consider `CCOc1ccccc1C(=O)NCC(=O)Nc1ncccc1C`, for which the “hERG current change (%, negative = inhibition) at 10uM” value was 14%.
As for `CCOC(=O)c1c(-c2ccc(C)o2)csc1N`, the “hERG current change (%, negative = inhibition) at 10uM” value was 20.5%.
For `COc1ccc(OC)c(NC(=O)CSc2nnc(C)n2Cc2ccccc2)c1`, the “hERG current change (%, negative = inhibition) at 10uM” value is reported as -23.5%.
For `CCN1CCCC1CNC(=O)C(=O)Nc1cccc(OC)c1` (stereo not shown), the “hERG current change (%, negative = inhibition) at 10uM” value is given as -1.67%.
Turning to `O=C(COC(=O)c1cccc(S(=O)(=O)NCc2ccccc2)c1)Nc1ccccc1OC(F)F`, the “hERG current change (%, negative = inhibition) at 10uM” value is 11.5%.
With `COc1ccc(S(=O)(=O)N(CC(=O)NCc2cccnc2)c2ccc(C)cc2)cc1OC`, the “hERG current change (%, negative = inhibition) at 10uM” value is given as -10%.
The same measure for `COc1ccc2c(-c3ccccc3)cc(SCC(=O)N(C)C)nc2c1`: -22.9%.
The same measure for `c1ccc(-c2cnc(-c3ccccn3)nn2)cc1`: 18.6%; for `COC(=O)c1ccc(-c2nc3ccccc3[nH]2)cc1`: 17.8%.
The same measure for `Cl.O=C(CCN1CCOCC1)Nc1ccc(Cl)cc1`: 6.33%.
In the case of `Cc1ccc2nc(C(O)C(O)c3nc4ccc(C)cc4[nH]3)[nH]c2c1` (stereo not shown), the “hERG current change (%, negative = inhibition) at 10uM” value is reported as -6.37%.
The same measure for `O=C(O)CCn1c2c(c3ccccc31)CCCC2`: 25.3%; for `CCOc1ccc(C(=O)OCCN(C)C)cc1.Cl`: -10.3%; for `CC(C(=O)Nc1nc2ccccc2s1)n1cc([N+](=O)[O-])cn1` (stereo not shown): -69.5%.
`Cc1ccc(S(=O)(=O)N(C)C)cc1NC(=O)COC(=O)Cc1ccsc1`: the “hERG current change (%, negative = inhibition) at 10uM” value was -79%.
The same measure for `O=S1(=O)CC2SC(=S)N(c3ccccc3)C2C1` (stereo not shown): 7.98%; for `COCCCn1c(SCC(=O)NC2CCCCC2)nnc1-c1ccco1`: -3.26%; for `CCN(CC(=O)Nc1ccccc1OC)CC(=O)Nc1ccccc1C(F)(F)F`: -5.29%.
Regarding `CCOC(=O)C1C(=O)C=C(c2ccc([N+](=O)[O-])cc2)CC1c1ccccc1` (stereo not shown), the “hERG current change (%, negative = inhibition) at 10uM” value is given as -63.5%.
For the compound `O=C(CN(c1cccc(Cl)c1)S(=O)(=O)c1ccc(Cl)cc1)NCc1ccccn1`, the “hERG current change (%, negative = inhibition) at 10uM” value is -53.1%.
The same measure for `Cc1cc(C(=O)Nc2ccc3c(c2)CCC3)c2ccccc2n1`: 10.8%.
The same measure for `Cc1ccc(CN2CCC(n3nccc3NC(=O)CCOc3ccccc3)CC2)o1`: -20.7%; for `CCCCCCSc1cc(-c2nc3cnccn3c2NCc2ccccc2)ccc1OC.O=C(O)C(F)(F)F`: 0.374%.
The same measure for `O=C(NC(NC1CCS(=O)(=O)C1)C(=O)c1ccccc1)c1ccc(Cl)cc1` (stereo not shown): -51.6%.
